Results published in PubChem BioAssay (NCATS).
Results filed as inconclusive are left out. The source made the active and inactive calls. Unless noted, calls come from the whole dose curve; as a rule, active = well fitted curve in the direction sought with a large enough effect; inconclusive = small, poorly fitted or top-dose-only effect, or another doubt; inactive = no such curve, though single readings can be large; an effect the other way counts as inactive or inconclusive.

What was measured:
[1] = NS1 protein of Zika virus - qHTS assay to identify small molecule inhibitors in human HEK 293 cells (AID 1347053); note: series mostly up to about 46 µM; nearly all actives have a fitted effect of over 55% in size
Outline: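 Compound-treated (1 h pre-infection) HEK 293 cells infected with ZIKV MR766, MOI = 0.5; after 24 h at 37 C, NS1 read by TR-FRET; data normalized to uninfected and infected controls.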

[2] = qHTS of pediatric cancer cell lines to identify multiple opportunities for drug repurposing: Primary screen for TC32 cells (AID 1347089); note: nearly all actives have a fitted effect of over 60% in size
Outline: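 In the primary qHTS, MIPE compounds were tested at 11 concentrations (0.78 nM to 46 µM) and NPC compounds at 8 (0.59 nM to 46 µM) on TC32 cells for 48 h. CellTiter-Glo luminescence gave viability.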

[3] = qHTS of pediatric cancer cell lines to identify multiple opportunities for drug repurposing: Primary screen for DAOY cells (AID 1347090); note: series mostly up to about 46 µM; nearly all actives have a fitted effect of over 55% in size
Outline: (§1)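 Viability measured as metabolically active cells via CellTiter-Glo luminescence following 48 hours of compound exposure, 11-point dilutions in confirmatory testing. 500-1,000 cells/well plated 5 hours before dosing; controls were DMSO and 2.3 µM bortezomib.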

[4] = qHTS of pediatric cancer cell lines to identify multiple opportunities for drug repurposing: Primary screen for SJ-GBM2 cells (AID 1347091)
Outline: as §1

[5] = qHTS of pediatric cancer cell lines to identify multiple opportunities for drug repurposing: Primary screen for A673 cells (AID 1347092); note: nearly all actives have a fitted effect of over 45% in size
Outline: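 48 h compound exposure, A673, 500-1,000 cells/well, 37 degrees C/5% CO2. MIPE: 11-point, 0.78 nM-46 µM; NPC: 8-point, 0.59 nM-46 µM (final). Readout CellTiter-Glo luminescence after 15 min RT.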

[6] = qHTS of pediatric cancer cell lines to identify multiple opportunities for drug repurposing: Primary screen for SK-N-MC cells (AID 1347093); note: series mostly up to about 46 µM
Outline: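 Metabolically active cells were quantified by ATP-dependent luminescence (CellTiter-Glo, 15 min at room temperature) following 48 h treatment. Cells had been plated at 500-1,000 per well and settled for 5 h beforehand.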

[7] = target: T1, Tyrosine-protein phosphatase non-receptor type substrate 1 (Homo sapiens) + Leukocyte surface antigen CD47 (Homo sapiens) (UniProt P78324+Q08722); test: CD47-SIRPalpha protein protein interaction - LANCE assay qHTS validation (AID 1347057; active = well fitted curve in the direction sought with a large enough effect in the signal ratio, with a control signal flat, not every such curve was filed as active; the % refers to the signal ratio; note: series mostly up to about 38 µM)
T1 sequence (P78324 whole entry, looked up, the tested form may be a part): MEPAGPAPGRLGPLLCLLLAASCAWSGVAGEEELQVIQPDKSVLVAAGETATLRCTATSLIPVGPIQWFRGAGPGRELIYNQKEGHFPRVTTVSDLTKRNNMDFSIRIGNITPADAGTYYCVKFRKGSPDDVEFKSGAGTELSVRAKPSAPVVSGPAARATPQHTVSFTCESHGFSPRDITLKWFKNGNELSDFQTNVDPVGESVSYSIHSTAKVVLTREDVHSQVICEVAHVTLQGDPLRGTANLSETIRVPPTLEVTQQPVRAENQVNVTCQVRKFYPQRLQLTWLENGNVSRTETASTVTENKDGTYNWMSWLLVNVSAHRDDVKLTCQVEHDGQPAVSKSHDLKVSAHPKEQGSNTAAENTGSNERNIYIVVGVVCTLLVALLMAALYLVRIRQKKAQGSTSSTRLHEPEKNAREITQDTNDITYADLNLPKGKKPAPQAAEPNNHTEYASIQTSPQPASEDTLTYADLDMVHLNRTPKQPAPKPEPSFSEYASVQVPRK
T1 sequence (Q08722 whole entry, looked up, the tested form may be a part): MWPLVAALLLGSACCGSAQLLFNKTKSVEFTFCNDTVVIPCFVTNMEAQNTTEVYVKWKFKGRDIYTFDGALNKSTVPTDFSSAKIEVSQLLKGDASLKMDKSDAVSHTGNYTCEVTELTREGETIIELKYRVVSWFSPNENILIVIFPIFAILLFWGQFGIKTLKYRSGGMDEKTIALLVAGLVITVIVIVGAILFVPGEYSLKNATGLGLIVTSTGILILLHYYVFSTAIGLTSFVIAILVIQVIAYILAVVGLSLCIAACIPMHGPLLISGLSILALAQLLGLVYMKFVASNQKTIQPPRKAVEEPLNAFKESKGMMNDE
Outline: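 Inhibition of soluble CD47/SIRPalpha ectodomain association by titrated compounds, measured as 665/615 nm time-resolved FRET ratio after sequential 30 min room-temperature incubations.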

[8] = target: T1, Tyrosine-protein phosphatase non-receptor type substrate 1 (Homo sapiens) + Leukocyte surface antigen CD47 (Homo sapiens); test: CD47-SIRPalpha protein protein interaction - HTRF assay qHTS validation (AID 1347058; active = well fitted curve in the direction sought with a large enough effect in the signal ratio, not every such curve was filed as active; the % refers to the signal ratio; note: series mostly up to about 38 µM)
Source text: SIRPalpha is a myeloid cell expressed immunomodulatory receptor that binds the tumor expressed immune checkpoint CD47. Therapeutic disruption of this interaction leads to immune-mediated tumor rejection. This assay was used to quantitate CD47-SIRPalpha binding biochemically and evaluate chemical libraries for novel CD47-SIRPalpha inhibitors. To recapitulate the biological interaction of CD47 and SIRPalpha, we designed expression constructs to produce their recombinant, soluble, extracellular interaction domains. CD47 was produced with an N-terminal 6His tag. SIRPalpha was produced with an N-terminal Avi-Tag for site-specific biotin incorporation. The CD47-SIRPalpha interaction was measured by TR-FRET using affinity tag linked reagents (anti-6His-Eu donor and streptavidin-XL665 acceptor). SIRPalpha without biotin incorporation was used as a positive control inhibitor.
SEQUENCE No. (e.g., 1, 2, 3, etc.); […] (e.g., Cells, Incubation, Reagent, etc.); VALUE and DESCRIPTION.
1a. Reagent. 3 uL CD47-His (12.5 nM) and Anti-His Eu Donor reagent (0.7 nM) added to respective wells in Assay buffer; white/solid bottom high base, med bind 1536-well plates (Greiner 789075)
1b. Reagent. 2 uL Assay buffer negative control for background fluorescence
2. Reagent. 23 nL library compounds (7-pt, 1:4 intraplate titration series) or DMSO control transferred by Pin Tool
3. Centrifuge. Centrifuge plate for 30 s at 1000 RPM […]

[9] = target: T1, Tyrosine-protein phosphatase non-receptor type substrate 1 (Homo sapiens) + Leukocyte surface antigen CD47 (Homo sapiens); test: CD47-SIRPalpha protein protein interaction - Alpha assay qHTS validation (AID 1347059);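 note: bead proximity luminescence from CD47 binding SIRPalpha after compound preincubation with SIRPalpha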
Outline: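 SIRPalpha-biotin 25 nM + cpd, 30 min RT, dark; add CD47-His 12.5 nM, 30 min; add Ni-NTA/SAV beads 10 ug/mL, 30 min; AlphaScreen. Buffer PBS pH 7.4 + 0.05% IGEPAL CA-630. Non-biotinylated SIRPalpha as control inhibitor.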

[10] = target: Parathyroid hormone/parathyroid hormone-related peptide receptor (Homo sapiens) (UniProt Q03431); test: qHTS for PTHR1 Agonists: Optimization Screen against the NCGC LOPAC library (AID 1347079);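 note: GloSensor cAMP luminescence in HEK-293 GP2 cells expressing human PTHR1 with IBMX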
Chain of Parathyroid hormone/parathyroid hormone-related peptide receptor (Homo sapiens) (Q03431 whole entry, looked up): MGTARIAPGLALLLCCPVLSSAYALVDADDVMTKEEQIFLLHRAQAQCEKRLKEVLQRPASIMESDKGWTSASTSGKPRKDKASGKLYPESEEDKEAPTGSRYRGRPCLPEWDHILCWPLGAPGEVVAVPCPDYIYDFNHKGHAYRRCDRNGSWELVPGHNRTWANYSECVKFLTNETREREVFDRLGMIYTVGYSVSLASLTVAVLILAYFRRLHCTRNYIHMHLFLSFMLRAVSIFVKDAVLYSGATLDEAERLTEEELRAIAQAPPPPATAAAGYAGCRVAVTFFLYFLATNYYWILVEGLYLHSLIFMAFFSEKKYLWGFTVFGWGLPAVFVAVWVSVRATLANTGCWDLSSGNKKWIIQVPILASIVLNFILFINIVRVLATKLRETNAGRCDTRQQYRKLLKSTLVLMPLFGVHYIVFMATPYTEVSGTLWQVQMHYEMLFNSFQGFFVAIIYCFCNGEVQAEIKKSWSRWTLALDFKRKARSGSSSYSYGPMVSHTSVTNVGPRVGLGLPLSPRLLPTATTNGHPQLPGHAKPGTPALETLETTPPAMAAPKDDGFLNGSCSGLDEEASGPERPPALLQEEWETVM
Outline: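 HEK-293 GP2 cells, PTHR1 + GloSensor cAMP; 3000 cells/well, o/n. Luciferin + IBMX 0.5mM each (stock), 1 hr 37C. Cpd titration, 1 hr 37C. Lum after 15 min RT. Ctrl M-PTH(1-15) top 10uM.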

Measured: outcome

CC(=O)OC(C)OC(=O)C(C)c1ccc(-c2ccccc2)c(F)c1 (stereo not given)
inactive: [1] | [2] | [3] | [4] | [5] | [6]

CN1Cc2c(N)cccc2C(c2ccccc2)C1 (stereo not given)
not listed: [1]
inactive: all other assays above
